Hit rate of the full screen: of about 2,000 compounds, about 250 (12%) were called active. The sample holds actives, similar compounds and a random draw of the others, so the mix is not that of the screen. Cut-off read from the data, not from the text of the source: active = hERG blockade below about -20% or above about 20%; inactive = in between.

The assay deals with Voltage-gated inwardly rectifying potassium channel KCNH2 (Homo sapiens) (UniProt Q12809). Put plainly: modulators of KCNH2 ion channel function, cellular (AID 376).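 Note: 0% = buffer alone and 100% = reference blocker.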 As to conditions: hERG-expressing cells, channel activity single-concentration screen; concentration not given here.
Voltage-gated inwardly rectifying potassium channel KCNH2 (Homo sapiens), sequence (Q12809 whole entry, looked up): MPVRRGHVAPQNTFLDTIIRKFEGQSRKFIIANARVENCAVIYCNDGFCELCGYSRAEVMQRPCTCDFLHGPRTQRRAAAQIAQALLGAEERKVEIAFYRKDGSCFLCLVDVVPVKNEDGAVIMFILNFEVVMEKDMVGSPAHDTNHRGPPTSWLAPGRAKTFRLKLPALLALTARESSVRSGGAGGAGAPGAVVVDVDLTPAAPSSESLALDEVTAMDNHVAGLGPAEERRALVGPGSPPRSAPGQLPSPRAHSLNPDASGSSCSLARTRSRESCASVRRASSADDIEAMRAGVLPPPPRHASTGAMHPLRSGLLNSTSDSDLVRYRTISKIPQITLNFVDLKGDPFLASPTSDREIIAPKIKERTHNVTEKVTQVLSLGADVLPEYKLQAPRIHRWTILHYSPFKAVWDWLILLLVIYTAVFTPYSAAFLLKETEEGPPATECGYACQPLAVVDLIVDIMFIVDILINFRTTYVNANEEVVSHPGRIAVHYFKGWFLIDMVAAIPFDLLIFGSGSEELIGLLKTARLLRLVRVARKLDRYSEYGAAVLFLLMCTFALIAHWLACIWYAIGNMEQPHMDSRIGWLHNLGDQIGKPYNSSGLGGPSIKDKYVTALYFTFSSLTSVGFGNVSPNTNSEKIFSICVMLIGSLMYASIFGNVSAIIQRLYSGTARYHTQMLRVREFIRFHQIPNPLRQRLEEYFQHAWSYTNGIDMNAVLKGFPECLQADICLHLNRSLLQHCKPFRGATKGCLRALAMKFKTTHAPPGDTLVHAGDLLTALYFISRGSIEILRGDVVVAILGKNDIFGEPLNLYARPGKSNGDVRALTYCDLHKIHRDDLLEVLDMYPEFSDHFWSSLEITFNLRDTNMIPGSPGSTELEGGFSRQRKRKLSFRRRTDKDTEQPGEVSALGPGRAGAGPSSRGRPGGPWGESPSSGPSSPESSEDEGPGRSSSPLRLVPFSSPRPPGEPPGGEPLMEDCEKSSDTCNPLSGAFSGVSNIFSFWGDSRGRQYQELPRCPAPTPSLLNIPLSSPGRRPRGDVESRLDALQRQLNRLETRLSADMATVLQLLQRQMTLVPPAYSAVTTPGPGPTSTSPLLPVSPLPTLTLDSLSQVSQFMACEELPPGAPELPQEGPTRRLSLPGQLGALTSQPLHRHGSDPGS
Regarding `Cc1cc2c(=O)[nH]c(N)nc2nc1C`, the hERG blockade is -6.54% (inactive).

As for `COc1ccc2c(c1)CN(C(C)C1CCC3C4CCC5CC(O)CCC5(C)C4CCC31C)CO2` (centres undefined), the hERG blockade was 51.3% (active).

As to `CC(CS(=O)(=O)Cc1ccccc1)C(N)=O` (centres undefined), the hERG blockade was 3.43% (inactive).

Consider `C[n+]1cccc(C=Cc2ccc3cccc(O)c3n2)c1`, for which the hERG blockade is 48.1% (active).

Regarding `Cc1cc(N2CCOCC2)nc2ccc(Cc3ccc4nc(N5CCOCC5)cc(C)c4c3)cc12`, the hERG blockade is 42.1% (active).

For the compound `Nc1ncnc2c1ncn2C1OC(CO)C(O)C1N` (centres undefined), the hERG blockade was 13.4% (inactive).

Consider `COc1cccc2c1C(=N)c1c(O)c3c(c(O)c1C2=O)CC(O)(C(C)=O)CC3OC1CC(N)C(O)C(C)O1` (centres undefined), for which the hERG blockade is 32.2% (active).

On to `CN(C)CCCC1c2ccccc2Oc2ccc(C(F)(F)F)cc21` (centres undefined), for which the hERG blockade was 32.9% (active).

For the compound `Cn1c(=O)c2c(nc(NCCNc3nc4c(c(=O)n(C)c(=O)n4C)n3C)n2C)n(C)c1=O`, the hERG blockade was -7.81% (inactive).

As for `COc1c2c(c3c(c1CCC(=O)O)OC(C)(C)C=C3)OC(C)(C)C=C2`, the hERG blockade was -28.9% (active).

For the compound `O=C1c2ccccc2-c2ccc(N(Cc3ccc(Br)cc3)Cc3ccc(Br)cc3)cc21`, the hERG blockade is 15.9% (inactive).

On to `O=C1C=C(N2CCN(c3ccccn3)CC2)C(=O)c2c(O)ccc(O)c21`, for which the hERG blockade is 23.2% (active).

Turning to `c1ccc(CN2CCC3(CC2)SSC2(CCN(Cc4ccccc4)CC2)SS3)cc1`, the hERG blockade is 1.07% (inactive).

For `O=C(O)C1CCCCC1c1c2ccc(=O)c(O)c-2oc2c(O)c(O)ccc12` (centres undefined), the hERG blockade was -2.68% (inactive).

As for `NS(=O)(=O)c1cc(C(=O)O)c(O)c2ccccc12`, the hERG blockade was 2.98% (inactive).

Regarding `COc1ccc(C(O)c2ccccn2)cc1` (centres undefined), the hERG blockade is 3.46% (inactive).

Regarding `O=C(O)CSc1ccn(Cc2ccccc2)c1`, the hERG blockade was -5.01% (inactive).

As for `OC(COc1ccc(Cl)cc1Cl)CN1CCCC1` (centres undefined), the hERG blockade is 17.2% (inactive).

For the compound `CC(C)c1ccc(C(C(=O)O)=C(O)C(=O)O)cc1`, the hERG blockade was 6.01% (inactive).

For `Cc1noc(NC(=O)Nc2ccccc2F)c1C#N`, the hERG blockade was 2.22% (inactive).

`O=C(CCN1CCCCC1)c1csc2ccccc12`: the hERG blockade was 6.4% (inactive).

Turning to `Cc1cc(C)nc(NC(=O)COc2ccc(Cl)cc2)c1`, the hERG blockade is 16.6% (inactive).

As for `Cc1ccc(C(=N)c2ccccc2Cc2cccc3ccccc23)c2ccccc12`, the hERG blockade was -5.31% (inactive).

Take `O=C(O)c1ccc([N+](=O)[O-])c(P(=O)(O)O)c1`: the hERG blockade is -6.85% (inactive).

For `COc1ccc(Br)c2c1CC(C(=O)O)CC2` (centres undefined), the hERG blockade is -1.02% (inactive).

Consider `CC(=NNC1=NCCN1)c1cn(C2=NCCN2)nc1C`, for which the hERG blockade was 48.8% (active).

Consider `Nc1nc(N)c2nn(-c3ccc(C(=O)O)cc3)nc2n1`, for which the hERG blockade is 14.6% (inactive).

`Clc1ccc2c(NC3CCC(N4CCCCC4)CC3)ccnc2c1` (centres undefined): the hERG blockade was 53.4% (active).

Take `N=c1sc2ccccc2n1CCS` (tested in a mixture with another compound): the hERG blockade was 5.15% (inactive).

For `O=C(O)c1ccc(C(=O)Nc2cccc3ccccc23)c(C(=O)O)c1`, the hERG blockade is -3.99% (inactive).

For the compound `Nc1nc2nc3c(nc2c(=O)[nH]1)CN(c1ccc(C(=O)O)cc1)C3=O`, the hERG blockade is -6.18% (inactive).

For the compound `CCOC(=O)C(C)(C)C(O)C(C)C` (centres undefined), the hERG blockade was 16.9% (inactive).

Take `COc1cc(C2SCCCCCCCCCCSC(c3ccc(O)c(OC)c3)SCCCCCCCCCCS2)ccc1O` (centres undefined): the hERG blockade was 2.15% (inactive).

For the compound `NCC(=O)Nc1ccccc1`, the hERG blockade was 5.81% (inactive).

With `Nc1ccn(C2OC(CO)C3[O][Sn]([c]4ccccc4)([c]4ccccc4)[O]C32)c(=O)n1` (centres undefined), the hERG blockade is 9.47% (inactive).

In the case of `CC1CCCC=CC2CC(OC(=O)CN(C)C)CC2C(O)C=CC(=O)O1` (centres undefined), the hERG blockade was -21.9% (active).

Turning to `CC(C)C(=O)Cc1ccc2ccccc2n1`, the hERG blockade is -1.76% (inactive).

With `CC12CCC(O)CC1=CCC1C2CCC2(C)C1CCC2N(CCO)CCO` (centres undefined), the hERG blockade is -0.272% (inactive).

On to `OC(C1=CC(=Cc2ccncc2)c2ccccc21)c1ccncc1` (centres undefined), for which the hERG blockade is 1.87% (inactive).

As for `CC(C)=NNc1ncnc2nc[nH]c12`, the hERG blockade was -8.04% (inactive).

On to `CC(=O)C=NCC(=O)O`, for which the hERG blockade was -0.567% (inactive).

As to `O=C(O)c1c2c(c(O)c3c1CN(C1CCCCC1)CO3)OCN(C1CCCCC1)C2`, the hERG blockade is -1.92% (inactive).

`O=C1C(=Cc2ccccc2)C(NC2CCCCC2)c2ccccc21` (centres undefined): the hERG blockade is -0.193% (inactive).

As for `O=C(O)c1[nH]c(=O)[nH]c(=O)c1CN1CCCCC1`, the hERG blockade was -7.69% (inactive).

In the case of `CCC(N)(C(=O)O)C(C)C` (centres undefined), the hERG blockade was -13.5% (inactive).

Take `O=C(O)CC(=Cc1ccco1)C(=O)O`: the hERG blockade is -9.17% (inactive).

Take `CCCn1cnc2c(SCc3ccc(Cl)cc3)nc(N)nc21`: the hERG blockade is -2.91% (inactive).

Regarding `N=C(N)SCC(=O)O`, the hERG blockade is 11% (inactive).

Take `Cc1c2cc[n+](CCN3CCCCC3)cc2c(C)c2c1[nH]c1ccc(O)cc12`: the hERG blockade was 26.1% (active).

As to `O=C(CC1(O)CCCCC1)OC1CCCC1`, the hERG blockade is -2.11% (inactive).

Regarding `CN1CCN(CN2C(=O)C3C4C=CC(C3C2=O)C2C3C(=O)N(CN5CCN(C)CC5)C(=O)C3C42)CC1` (centres undefined), the hERG blockade was 2.12% (inactive).

Take `CCN(CC)COC(=S)S`: the hERG blockade was -4.52% (inactive).

Turning to `O=C1CN2CCN(CC2)CC(=O)Nc2ccc(cc2)S(=O)(=O)c2ccc(cc2)NC(=O)CN2CCN(CC2)CC(=O)Nc2ccc(cc2)S(=O)(=O)c2ccc(cc2)N1`, the hERG blockade was 6.34% (inactive).

On to `Clc1ccccc1NN(Cc1ccncc1)c1ccccc1Cl`, for which the hERG blockade was 9.21% (inactive).

On to `CC(C)C1OC(C=Cc2ccccc2)OCC1(C)C` (centres undefined), for which the hERG blockade was 10.1% (inactive).

As to `NC(=S)NN=Cc1c[nH]c2ccccc12`, the hERG blockade was 9.72% (inactive).

On to `CN1CCN(CC(=O)N2c3ccccc3Sc3cc4ccccc4cc32)CC1`, for which the hERG blockade was 52.7% (active).

Regarding `CC(C)(N)C(=O)NC1C(=O)N2C1SC(C)(C)C2C(=O)O` (centres undefined), the hERG blockade is -3.34% (inactive).

For the compound `NC(=O)NN=C1CCC(O)CC1CC(=O)O` (centres undefined), the hERG blockade was 0.91% (inactive).

Regarding `N=C(CC(=O)Nc1ccccn1)c1ccccc1`, the hERG blockade is -21.8% (active).

As to `Nc1nc(N)c2[nH]c(CNc3ccc(C(=O)O)cc3)nc2n1`, the hERG blockade is 16.1% (inactive).

As for `Clc1ccc(-c2nnc(-c3cccc4ccccc34)o2)cc1Cl`, the hERG blockade was -2.83% (inactive).

Take `CC(=O)Nc1ccc2c(c1)C(=Nc1ccc(C(=O)O)cc1)c1ccccc1-2`: the hERG blockade was 19.5% (inactive).

On to `O=c1c[n+](CCCC[n+]2cc(=O)o[nH]2)[nH]o1`, for which the hERG blockade was -2.64% (inactive).

Turning to `N=c1ccn2c(n1)OC1C(OP(=O)(O)O)C(CO)OC12` (centres undefined), the hERG blockade was -24.7% (active).

For `CN(C)Cc1cc(Cl)c(O)c(CN(C)C)c1`, the hERG blockade was 1.1% (inactive).

`COC(=O)CCC(C)C1CCC2C3CCC4CC5CCC4(C)C3(O5)C(Br)C(Br)C12C` (centres undefined): the hERG blockade is 5.42% (inactive).

As to `CN(C)CCCN1CCC2(CCC(C(C)(C)C)CC2)CC1`, the hERG blockade was 11.2% (inactive).

With `CCOC(=O)c1cnc(N(C)C)nc1SC(=N)N`, the hERG blockade was 12.8% (inactive).

As to `O=[N+]([O-])c1ccc(CS(=O)Cc2ccccc2)cc1` (centres undefined), the hERG blockade is 8.1% (inactive).

Regarding `CC12CCC(=O)C=C1CCC1C2C(O)CC2(C)C1CCC2(O)C(=O)COC(=O)C1CCCC1` (centres undefined), the hERG blockade was -2.63% (inactive).

As to `CC(C)CSCC1OC(n2cnc3c(N)nccc32)C(O)C1O` (centres undefined), the hERG blockade was -11.9% (inactive).

Regarding `Nc1cc(S(N)(=O)=O)ccc1SSc1ccc(S(N)(=O)=O)cc1N`, the hERG blockade is -0.877% (inactive).

`CN(C)CCNc1nc2c(c(=O)n(C)c(=O)n2C)n1C`: the hERG blockade was 34% (active).

Consider `Cc1nc2sc3c(c2c(=O)[nH]1)CCCC3`, for which the hERG blockade is -7.98% (inactive).

As for `Nc1ccccc1SCc1csc(-c2ccc(Cl)cc2)n1`, the hERG blockade was 4.83% (inactive).

Regarding `Cc1cc2nc3[nH]c4c(Cl)cc(Cl)cc4c3nc2cc1C`, the hERG blockade was -2.06% (inactive).

With `CC(=O)Nc1cc(CN2CCCCC2)c(O)c2ncccc12`, the hERG blockade was -2.13% (inactive).

For `O=c1[nH]c(=S)[nH]c2c1CN(CCCN1CCOCC1)CN2`, the hERG blockade is 3% (inactive).

As to `CCN(CC)CCN1c2ccccc2Sc2ccc3ccccc3c21`, the hERG blockade is 28.5% (active).

For the compound `O=Nc1c(O)[nH]c2ccccc12.O=Nc1c(O)[nH]c2ccccc12.[Cu]`, the hERG blockade is 0.0535% (inactive).

Consider `CN1CCN(CCCNN)CC1`, for which the hERG blockade was -5.53% (inactive).

With `O=[N+]([O-])c1ccc(C(Nc2ccccc2)c2ccc3cccnc3c2O)cc1` (centres undefined), the hERG blockade is 11.2% (inactive).

Turning to `Cn1c(N)c(N=Nc2ccc(S(N)(=O)=O)cc2)c(=O)n(C)c1=O`, the hERG blockade is 31.1% (active).

Consider `CCCCNc1nc(SC)nc2nc[nH]c12`, for which the hERG blockade is 6.48% (inactive).

Take `CC(C)c1cc(C(F)(F)F)nc(NNc2nc(C(C)C)cc(C(F)(F)F)n2)n1`: the hERG blockade was 7.39% (inactive).

Regarding `N=C(N)c1ccc(C=Cc2ccc(C(=N)N)cc2)cc1`, the hERG blockade was 30.2% (active).

Consider `O=S(=O)(O)c1cc(N=Nc2cccc3ccccc23)c(O)c2ncccc12`, for which the hERG blockade was 10.6% (inactive).

For `NS(=O)(=O)c1ccc(NCc2cnc3ccccc3n2)cc1`, the hERG blockade is -7.4% (inactive).

`Nc1ncnc2c1ncn2C1OC(C(=O)OCCO)C(O)C1O` (centres undefined): the hERG blockade was 1.37% (inactive).

In the case of `CC1CCCC(CC(=O)O)(CC(=O)O)C1` (centres undefined), the hERG blockade is -3.65% (inactive).

For `[N-]=[N+]=NC1C(O)C(CO)OC1n1cnc2c(N)ncnc21` (centres undefined), the hERG blockade was -1.39% (inactive).

In the case of `Clc1ccc2c(c1)N(CCCN1CCCC13CCCCC3)c1ccccc1S2`, the hERG blockade is 4.63% (inactive).

In the case of `CC(N)C(N)=NO` (centres undefined), the hERG blockade was -3.44% (inactive).

For `S=C(S)NCCCn1ccnc1`, the hERG blockade is -3.79% (inactive).

For `Cc1n[nH]c2ccccc2c1=O`, the hERG blockade is -1.27% (inactive).

On to `COc1ccc(N(CC(=O)O)N=O)cc1`, for which the hERG blockade was 1.49% (inactive).

With `Cc1cc2c(cc1C)NC1=C(N2)OC(c2c[nH]c3ccc(COc4ccccc4)cc23)C1=O` (centres undefined), the hERG blockade is -6.35% (inactive).

`OC(c1cc(-c2ccccc2)nc2c1ccc1ccccc12)C1CCCCN1` (centres undefined): the hERG blockade was 26.8% (active).

`O=C1c2cccc([N+](=O)[O-])c2C(=O)N1c1ncn[nH]1`: the hERG blockade was 24.2% (active).

For the compound `S=c1nc(-c2nc(=S)[nH]c3c2CCCCCCCCCC3)c2c([nH]1)CCCCCCCCCC2`, the hERG blockade is 0.0358% (inactive).

Regarding `CC1(CCC(=O)OC2CCCCC2)OCCO1`, the hERG blockade is -7.92% (inactive).

On to `CC(C)c1cc(CN(C)C)c(O)c(C(C)(C)C)c1`, for which the hERG blockade is 13.4% (inactive).

For `CC(=NNc1nc(C)cc(=O)[nH]1)C(=O)O`, the hERG blockade was -18.5% (inactive).
